Bioassay records from PubChem.
Shown are actives, neighbours in structure and some others; about 9.3% of the full set was active somewhere.
VACV mCherry inh = qHTS for Stage-Specific Inhibitors of Vaccinia Orthopoxvirus: mCherry Reporter Primary qHTS; 310,000 tested, 0.63% active; Potency, µM (titrated, usually from 36.5 µM), for the others: at the highest dose activity change, negative = inhibition, most hits filed as inhibitors; AID 720579, 2013; Vaccinia virus mCherry reporter infection, fluorescence; calls by dose curve; tested in A549 cells; also: potency is read from the fitted curve at half-maximal effect; nearly all actives have a fitted effect of over 35% in size
HCMV antiviral = qHTS Assay for inhibitors of the human cytomegalovirus (HCMV). 410,000 tested, 4.5% active. AID 1259415, 2018. activity change, negative = inhibition, % at 57.5 µM. HFF cells, HCMV-luciferase reporter, 72 h; active compounds read low; in the data active = activity change below about -60%; inconclusive = no clear call, values can overlap the other calls; inactive = above about -39%
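HFF cells seeded 16 h at 37C, treated with compounds, infected with luciferase-reporter HCMV at MOI 1 PFU/cell; luciferase read at 72 h post infection, normalized to buffer-only and Salinomycin controls.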
Sm TGR block = qHTS Assay for the Inhibitors of Schistosoma Mansoni Peroxiredoxins | Potency, µM (doses to about 114 µM), for the others: at the highest dose activity change, negative = inhibition, most hits filed as inhibitors | purified TGR, DTNB reduction, TNB absorbance 405 nm | 360,000 tested, 3% active; also: potency is read from the fitted curve at half-maximal effect; nearly all actives have a fitted effect of over 60% in size
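Kinetic colorimetric format: TGR-catalysed, NADPH-driven DTNB reduction monitored via TNB absorbance. Enzyme dispensed at 20 nM; compound exposure 15 min at room temperature before reaction start.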
VACV Venus inh = qHTS for Stage-Specific Inhibitors of Vaccinia Orthopoxvirus: Venus Reporter Primary qHTS; Vaccinia virus Venus reporter expression, fluorescence; 330,000 tested, 0.46% active; Potency, µM (series often up to 36.5 µM), for the others: top-dose activity change, negative = inhibition, actives largely listed as inhibitors; calls by dose curve; tested in A549 cells; also: potency is read from the fitted curve at half-maximal effect; nearly all actives have a fitted effect of over 30% in size
HCV inh = qHTS Assay for Inhibitors of Hepatitis C Virus (HCV) | Potency, µM (highest dose often 41.8 µM), for the others: at the top dose activity change, negative = inhibition, usual class: inhibitors | Huh7.5.1 HCVcc-Cre infection, luciferase reporter, 44 h | 340,000 tested, 3.4% active | AID 651820, 2012; also: potency is read from the fitted curve at half-maximal effect
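Infectious HCVcc-Cre (~0.5 moi) was added to cells just after compound, with cells seeded 4 h earlier at 1,000 per well. Luciferase activity after 44 h culture reported infection; substrate was incubated 15 min at room temperature before reading.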
FMDV inh = High Throughput Screening for Foot and Mouth Disease Virus Antivirals; FMDV antiviral cell-based qHTS; 410,000 tested, 1.2% active; Potency, µM (series often up to 57.9 µM), for the others: top-dose activity change, negative = inhibition, hits mostly inhibitors; calls by dose curve; tested in HEK293T cells; also: read-out not given here; potency is read from the fitted curve at half-maximal effect; nearly all actives have a fitted effect of over 45% in size
Active calls of the source: *; i = inactive; ? = inconclusive; nt = no result shown; [ ] = dose if it differs, or a comment. Unless noted, calls follow the shape of the dose curve; as a rule, active = well fitted curve in the direction sought with a large enough effect; inconclusive = small, poorly fitted or top-dose-only effect, or another doubt; inactive = no such curve, though single readings can be large; an effect the other way counts as inactive or inconclusive. % is scaled to controls: 0 for no effect and ±100 for the full control effect.

SMILES	VACV mCherry inh	HCMV antiviral	Sm TGR block	VACV Venus inh	HCV inh	FMDV inh
COc1ccc(C/C(N)=N/OC(=O)c2ccc(Cl)cc2)cc1	i	?	-0.2%	-4.2%	-0.7%	6.6%
Cc1ccc(S(=O)(=O)N2C[C@H]3n4c(=O)ccc(=O)n4C[C@H](OC(=O)NCc4ccco4)[C@@]3(O)C2)cc1	-29.3%	-14.1	nt	-23.8%	nt	?
CC(=C/C(=O)O)/C=C/c1ccco1	-11.7%	7.4	7.94µM*	-11.9%	2.7%	?
CC(C)c1c(C(=O)N(C)Cc2cccc3ncccc23)cnn1-c1nccc(-c2ccccc2F)n1	?	nt	nt	?	nt	12.6µM*
COc1ccccc1NC(=O)N1CCN(Cc2nc3ccc(C)cc3o2)CC1	-9.3%	0.9	-15.6%	-0.4%	nt	-12.1%
O=C(CSc1ccc(-c2ccccn2)nn1)NCc1ccc(Cl)cc1	?	-16.6	6.0%	-16.4%	-2.1%	-18.0%
C#CCOCCOCCOCCNc1nc(N2CCN(C(=O)CCCCCCCCCCNC(=O)[C@H](CCCCN)n3cc(CCO)nn3)CC2)nc(N2CCN(C(=O)CCCCCCCCCCNC(=O)[C@@H]([C@H](C)O)n3cc(C)nn3)CC2)n1	-1.0%	nt	17.8µM*	-23.2%	-12.8%	-4.7%
CCN(CC)CCOc1ccc2c(c1)C(=NO)c1cc(OCCN(CC)CC)ccc1-2	8.91µM*	23.3	-20.1%	3.55µM*	10µM*	nt
COCCN1C(=O)C(CC(=O)Nc2ccccc2)SC1=Nc1ccc(OC)cc1 (stereo not given)	-22.8%	14.0	2.2%	-18.1%	0.8%	-19.9%
CCOc1cc(OCC)cc(C(=O)N2CCC[C@H]2C(=O)N2CCC[C@H]2C(=O)NCc2ccncc2)c1	22.1%	11.0	nt	5.5%	nt	?
O=C(c1cc(-c2ccc(Br)cc2)on1)N1CCCC1	-13.6%	54.0	2.6%	-6.7%	6.2%	-27.6%
Cc1ncc(CO)c(/C=N/NC(=O)c2ccc(O)cc2)c1O	-16.6%	3.2	-2.8%	-2.3%	-15.0%	-29.4%
CCOc1cc(C2CC(=O)Nc3cc(C)c(C)cc32)ccc1O (stereo not given)	nt	-8.3	0.0%	?	-4.8%	-15.2%
COCCCNc1oc(-c2cccs2)nc1S(=O)(=O)c1ccc(C)cc1	-5.7%	?	-5.0%	-4.7%	-11.2%	35.7%
Cc1nc(S(=O)(=O)c2ccc(Cl)cc2)c(NCc2ccccc2)o1	-9.5%	22.0	39.8µM*	-2.3%	?	-20.6%
Cc1cc2c(cc(C(=O)OC(C(=O)NC3CCCCC3)C(C)C)n2C)o1 (stereo not given)	nt	?	-25.6%	nt	15.8µM*	-28.7%
CCSc1nnc2ccc(-c3ccco3)nn12	-3.7%	0.0	35.5µM*	-1.8%	1.2%	-4.0%
C/C(=N/NC(=O)C1CCCCC1)c1ccc([N+](=O)[O-])cc1	i	100.9	8.5%	-21.0%	21.5%	-1.5%
O=C1c2ccccc2C(O)N1c1ccc(Cl)cc1 (stereo not given)	3.9%	-10.4	-0.6%	-0.1%	-3.0%	22.3%
COc1cc(OC)cc(-c2cc3nc(C)c(CCC(=O)NCc4ccccc4)c(C)n3n2)c1	?	-68.6*	-12.0%	-24.8%	?	5.62µM*
CCOc1ccccc1NC(=O)COn1nnc2ccccc21	nt	32.6	-9.8%	-11.7%	12.6µM*	8.3%
Cc1ccc(CSCCNC(=O)c2ccc(N(C)S(=O)(=O)c3ccccc3)cc2)cc1	nt	-12.3	2.1%	?	11.2µM*	-28.1%
COC(=O)[C@@H]1C[C@@]2(O)[C@@H](O)[C@@H](O)[C@@H](O)C[C@H]2N1Cc1cc(OC)cc(OC)c1	i	-99.6*	-14.4%	-11.8%	0.501µM*	15.7%
CCOC(=O)[C@]12Cc3cc(OC)ccc3[C@H]1N(CC(=O)OC)C(=O)c1ccccc12	4.0%	-10.9	nt	-3.7%	nt	-18.4%
CCOc1ccc(CNC(=O)c2ccc(Sc3ccc(Cl)cc3)c(NC(C)=O)c2)cc1OC	-10.6%	1.8	-3.8%	-13.8%	12.6µM*	?
SMILES	VACV mCherry inh	HCMV antiviral	Sm TGR block	VACV Venus inh	HCV inh	FMDV inh
Cc1nc(-n2[nH]c3c(c2=O)CCCC3)[nH]c(=O)c1Cc1ccccc1	nt	-102.5*	-31.1%	nt	7.08µM*	?
CN(C(=O)CSc1cc(C(=O)c2nccn2C)c2ccccc2n1)c1ccccc1	-15.1%	-98.7*	?	-5.9%	-25.2%	10.3%
CCOC(=O)[C@]12Cc3c(cc(OC)c(OC)c3OC)[C@H]1N(C1CCCCC1)C(=O)c1ccccc12	?	-101.5*	nt	?	nt	8.91µM*
CCN(CC)C(=O)c1ccccc1NS(=O)(=O)c1cccs1	-14.4%	29.0	?	-5.5%	30.4%	16.9%
Cc1ccc(Cl)cc1-n1ncc2c(Nc3ccc4c(c3)OCCO4)ncnc21	-17.8%	-88.4*	2.1%	-18.6%	nt	?
CC1CCN(S(=O)(=O)c2ccc3c(c2)C(=NO)c2cc(S(=O)(=O)N4CCC(C)CC4)ccc2-3)CC1	2.82µM*	-98.7*	9.8%	?	2µM*	?
O=C(CCc1nc2ccccc2c(=O)[nH]1)NCCN1C(=O)S/C(=C\c2ccc(OC(F)F)cc2)C1=O	-10.5%	-23.6	nt	-8.3%	?	0.0%
COc1ccc(OC)c(CNC(=O)C2CCCN(S(=O)(=O)N3CCC(C)CC3)C2)c1 (stereo not given)	nt	-24.2	-11.1%	nt	8.7%	-17.3%
COc1ccc(/C=C/C(=O)Nc2sc3c(c2C(N)=O)CCCC3)cc1	-3.9%	-13.4	0.3%	-2.7%	nt	17.2%
NS(=O)(=O)c1ccc(CCNC(=O)NC2(C(F)(F)F)Oc3ccccc3O2)cc1	-15.4%	40.9	-16.0%	-18.3%	?	-22.3%
CC(=O)c1c(C)oc2c1cc(O)c1ccccc12	nt	0.0	-4.0%	nt	?	6.3%
NC(=O)C1CCN(C(=O)c2cc(-c3ccc(Cl)cc3)nc3ccccc23)CC1	-7.1%	29.5	nt	-3.2%	-15.7%	12.2%
CC1CCC(C(C)C)C2=C1C(C#N)(C#N)C(C#N)(C#N)C(c1ccccc1)N2 (stereo not given)	nt	?	5.01µM*	-27.4%	?	?
COc1ccc(C(=O)O)cc1NC(=S)NC(=O)CSc1ccc(Cl)cc1	-13.3%	39.0	?	0.6%	8.1%	-29.2%
COc1ccc(CN2CCc3ccc(NC(=O)CCc4ccccc4OC)cc3C2)c(O)c1	?	-72.2*	-27.1%	-29.9%	8.91µM*	?
CCCCN(C)C(=O)c1ccc(Nc2nc(C(N)Cc3ccc(C(F)(F)F)cc3)cs2)nc1 (stereo not given)	-19.6%	-75.8*	nt	-21.3%	nt	-23.2%
COc1ccccc1C(=O)N1c2ccccc2Sc2ccccc21	?	-72.7*	-1.2%	-28.5%	?	-12.1%
CCCCC(=O)Nc1ccc(C(=O)NCc2ccncc2)cc1	nt	10.3	-8.4%	nt	6.6%	38.1%
O=C(NC(C(=O)N/N=C/c1cc([N+](=O)[O-])ccc1O)c1n[nH]c(=O)c2ccccc12)c1ccccc1 (stereo not given)	-22.8%	-89.1*	-9.1%	-15.5%	2.6%	-1.5%
CC(C)=CC(=O)N1CCC(N2CCC(C(=O)N3CCOCC3)CC2)CC1	nt	-28.4	-11.4%	nt	16.3%	0.0%
